About 2,000 (36%) of roughly 5,500 compounds were called active. Another 18% or so got no clear call; they are omitted. No stated cut-off is given here; in the data, active means normalized growth mostly below about 0.91 (no sharp cut-off); inconclusive means no clear call, values can overlap the other calls; inactive means mostly above about 0.92. The list shows a part of the results.
Assay: chemical genetic growth profiling, strain panel (AID 1159580);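 further: tested at 20 µM; growth read once vehicle control cultures reached saturation at 30 °C; 1 = growth at the plate median or of vehicle wells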
Conditions: S. cerevisiae deletion strains, growth OD

Measured: normalized growth

COc1cc(O)cc(/C=C/c2ccccc2)c1
inactive: locus YBR229C, strain ROT2, stronger effect = lower value 0.97 | locus YDR150W, strain NUM1, stronger effect = lower value 0.954 | locus YDR388W, stronger effect = lower value 0.966 | locus YER167W, strain BCK2, stronger effect = lower value 0.94 | locus YHR094C, strain hxt1, stronger effect = lower value 0.946 | locus YIL073C, strain SPO22, stronger effect = lower value 0.809 | locus YIL125W, strain kgd1, stronger effect = lower value 0.94 | locus YJL134W, strain LCB3, stronger effect = lower value 0.976 | locus YJL168C, strain set2, stronger effect = lower value 0.954 | locus YKL068W, stronger effect = lower value 0.954 | locus YLR102C, strain apc9, stronger effect = lower value 0.942 | locus YLR268W, strain sec22, stronger effect = lower value 0.909 | locus YLR371W, strain rom2, stronger effect = lower value 0.949 | locus YML016C, strain PPZ1, stronger effect = lower value 0.924 | locus YMR078C, strain ctf18, stronger effect = lower value 0.938 | locus YOL012C, strain htz1 1.06 | locus YOR316C, strain cot1, stronger effect = lower value 0.949 | locus YPR141C, strain kar3, stronger effect = lower value 0.95
active: locus YBR021W, strain FUR4, stronger effect = lower value 0.833 | locus YCL029C, strain bik1, stronger effect = lower value 0.9 | locus YDL035C, strain GPR1, stronger effect = lower value 0.665 | locus YDL074C, strain BRE1, stronger effect = lower value 0.61 | locus YDL101C, strain DUN1, stronger effect = lower value 0.835 | locus YDL134C, strain PPH21, stronger effect = lower value 0.697 | locus YDL185W, strain tfp1, stronger effect = lower value 0.881 | locus YDL192W, strain arf1, stronger effect = lower value 0.692 | locus YDR101C, strain arx1, stronger effect = lower value 0.858 | locus YDR162C, strain NBP2, stronger effect = lower value 0.618 | locus YDR318W, strain mcm21, stronger effect = lower value 0.805 | locus YDR502C, strain sam2, stronger effect = lower value 0.748 | locus YEL061C, strain CIN8, stronger effect = lower value 0.856 | locus YER110C, stronger effect = lower value 0.866 | locus YER155C, strain BEM2, stronger effect = lower value 0.753 | locus YGL078C, strain dbp3, stronger effect = lower value 0.765 | locus YGL086W, strain mad1, stronger effect = lower value 0.803 | locus YGL248W, strain PDE1, stronger effect = lower value 0.748 | locus YGR135W, strain pre9, stronger effect = lower value 0.713 | locus YGR252W, strain gcn5, stronger effect = lower value 0.519 | locus YHR030C, strain SLT2, stronger effect = lower value 0.795 | locus YHR079C, strain IRE1 (second series), stronger effect = lower value 0.89 | locus YHR129C, strain ARP1, stronger effect = lower value 0.768 | locus YHR200W, strain rpn10, stronger effect = lower value 0.907 | locus YIL066C, strain RNR3, stronger effect = lower value 0.859 | locus YIR030C, strain dcg1, stronger effect = lower value 0.907 | locus YJL095W, strain BCK1, stronger effect = lower value 0.46 | locus YJL187C, strain SWE1 (second series), stronger effect = lower value 0.721 | locus YJR043C, strain POL32, stronger effect = lower value 0.85 | locus YKL009W, strain mrt4, stronger effect = lower value 0.742 | locus YKL085W, strain MDH1 (second series), stronger effect = lower value 0.913 | locus YKL085W, strain MDH1, stronger effect = lower value 0.913 | locus YKL190W, strain CNB1, stronger effect = lower value 0.839 | locus YKR001C, strain vps1, stronger effect = lower value 0.425 | locus YLR039C, strain RIC1, stronger effect = lower value 0.507 | locus YLR058C, strain SHM2, stronger effect = lower value 0.784 | locus YLR262C, strain YPT6, stronger effect = lower value 0.381 | locus YLR330W, strain CHS5, stronger effect = lower value 0.715 | locus YLR342W, strain FKS1 (second series), stronger effect = lower value 0.601 | locus YLR418C, strain cdc73, stronger effect = lower value 0.456 | locus YML032C, strain rad52, stronger effect = lower value 0.795 | locus YML124C, strain tub3, stronger effect = lower value 0.914 | locus YMR223W, strain ubp8, stronger effect = lower value 0.805 | locus YMR263W, strain SAP30, stronger effect = lower value 0.768 | locus YMR307W, strain GAS1, stronger effect = lower value 0.59 | locus YNL067W, strain RPL9B, stronger effect = lower value 0.721 | locus YNL233W, strain BNI4, stronger effect = lower value 0.67 | locus YNL250W, strain rad50, stronger effect = lower value 0.887 | locus YNL271C, strain bni1, stronger effect = lower value 0.855 | locus YNL298W, strain CLA4, stronger effect = lower value 0.802 | locus YNL307C, strain MCK1, stronger effect = lower value 0.513 | locus YNR052C, strain pop2, stronger effect = lower value 0.855 | locus YOL147C, strain pex11, stronger effect = lower value 0.824 | locus YOR061W, strain CKA2, stronger effect = lower value 0.885 | locus YOR069W, strain VPS5, stronger effect = lower value 0.807 | locus YOR136W, strain idh2, stronger effect = lower value 0.899 | locus YOR144C, strain elg1, stronger effect = lower value 0.918 | locus YOR184W, strain ser1, stronger effect = lower value 0.666 | locus YPR119W, strain clb2, stronger effect = lower value 0.924 | locus YPR163C, strain tif3, stronger effect = lower value 0.682 | locus YPR167C, strain met16, stronger effect = lower value 0.809 | strain wtn01, stronger effect = lower value 0.789

Source: PubChem BioAssay AID1159580 (chemical genetic matrix, 2015)
